# Calls of active or inactive are those of the source.
# What was measured:
# [1] = tested on: Plasmodium falciparum Sir2 (PF13_0152, Sir2A); experiment: Plasmodium falciparum Sir2A binding compounds – biochemical, small-molecule microarray, 635 nm fluorescence, primary screen (AID 1098); details: fluorescence 635 nm, higher = more signal;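 further: score merges spot fluorescence intensity with its signal-to-noise ratio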
# [2] = probe aDKK1 binding to arrayed compounds – biochemical, biotinylated probe, 635/667 nm fluorescence, primary screen (AID 1099); details: small-molecule microarray, higher = more signal;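 further: score merges 667nm spot fluorescence with signal to noise across triplicate slides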
# [3] = probe aCHRDL2 binding to arrayed compounds – biochemical, biotinylated probe, 635/667 nm fluorescence, primary screen (AID 1100); details: small-molecule microarray, higher = more signal
# [4] = change in splice reporter luminescence, either direction, cell-based, HEK293, spliceosome inhibition project, primary screen (AID 1101); details: HEK293 splicing luciferase reporter, 24 h, higher = more signal, called active from +8 up or from −8 down;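 further: HEK293 cells carrying a splicing-competent luciferase reporter gene; test concentration not given here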
# [5] = target: Fibroblast growth factor 10 (Homo sapiens) (UniProt O15520); experiment: compounds binding fibroblast growth factor 10 – biochemical, small-molecule microarray, 635 nm fluorescence, primary screen (AID 1102); details: FGF10 binding, fluorescence 635 nm, higher = more signal
# Chain of Fibroblast growth factor 10 (Homo sapiens) (O15520 whole entry, looked up): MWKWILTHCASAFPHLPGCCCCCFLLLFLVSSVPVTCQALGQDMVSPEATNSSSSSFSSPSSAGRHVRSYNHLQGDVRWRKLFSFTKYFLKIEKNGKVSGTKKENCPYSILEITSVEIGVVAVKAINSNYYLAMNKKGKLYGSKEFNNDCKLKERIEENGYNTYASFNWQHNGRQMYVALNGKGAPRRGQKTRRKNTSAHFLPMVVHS
# [6] = tested on: glycogen synthase kinase-3 (GSK3A per assay name; protocol says GSK3B); experiment: compounds binding glycogen synthase kinase-3 – biochemical, small-molecule microarray, 635 nm fluorescence, GSK3A, primary screen (AID 1103); details: fluorescence 635 nm, higher = more signal; further: the record names both GSK3A and GSK3B
# [7] = target: Epidermal growth factor receptor (Homo sapiens) (UniProt P00533); experiment: compounds binding epidermal growth factor receptor – biochemical, small-molecule microarray, 635 nm fluorescence, primary screen (AID 1104); details: EGFR binding, higher = more signal;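 further: score merges 667 nm emission intensity with spot signal to noise over triplicate slides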
# Chain of Epidermal growth factor receptor (Homo sapiens) (P00533 whole entry, looked up): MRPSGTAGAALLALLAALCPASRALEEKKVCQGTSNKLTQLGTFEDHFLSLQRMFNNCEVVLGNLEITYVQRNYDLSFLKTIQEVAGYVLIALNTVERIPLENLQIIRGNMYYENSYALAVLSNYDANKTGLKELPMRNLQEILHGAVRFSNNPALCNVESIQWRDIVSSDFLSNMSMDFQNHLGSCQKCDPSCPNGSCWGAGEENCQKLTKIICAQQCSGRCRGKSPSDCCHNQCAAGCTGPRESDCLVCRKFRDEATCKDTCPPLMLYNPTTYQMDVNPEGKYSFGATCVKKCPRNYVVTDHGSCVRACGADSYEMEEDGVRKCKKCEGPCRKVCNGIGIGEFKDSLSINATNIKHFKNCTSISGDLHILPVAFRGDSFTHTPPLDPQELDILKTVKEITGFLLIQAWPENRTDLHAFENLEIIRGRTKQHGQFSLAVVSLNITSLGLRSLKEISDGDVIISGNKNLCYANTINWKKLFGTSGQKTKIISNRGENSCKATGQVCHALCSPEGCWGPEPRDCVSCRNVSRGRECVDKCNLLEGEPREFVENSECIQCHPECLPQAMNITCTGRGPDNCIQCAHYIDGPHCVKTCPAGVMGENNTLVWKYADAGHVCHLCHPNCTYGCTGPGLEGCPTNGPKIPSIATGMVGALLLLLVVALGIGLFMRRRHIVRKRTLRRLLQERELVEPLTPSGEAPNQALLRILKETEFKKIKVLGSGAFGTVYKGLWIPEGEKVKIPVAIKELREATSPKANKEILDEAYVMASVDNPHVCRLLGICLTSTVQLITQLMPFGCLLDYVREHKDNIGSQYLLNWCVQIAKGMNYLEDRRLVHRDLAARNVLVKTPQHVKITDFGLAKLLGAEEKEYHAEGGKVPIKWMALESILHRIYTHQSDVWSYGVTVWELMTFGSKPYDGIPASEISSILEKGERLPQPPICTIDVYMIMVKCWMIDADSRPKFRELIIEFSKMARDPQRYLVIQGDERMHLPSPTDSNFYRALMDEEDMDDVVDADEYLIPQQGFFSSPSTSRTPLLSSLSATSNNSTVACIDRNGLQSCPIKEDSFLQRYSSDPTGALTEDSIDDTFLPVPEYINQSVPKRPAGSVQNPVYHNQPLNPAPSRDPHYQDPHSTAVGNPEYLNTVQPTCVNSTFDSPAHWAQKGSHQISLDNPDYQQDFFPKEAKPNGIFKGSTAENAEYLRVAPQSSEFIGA
# [8] = target: Follistatin-related protein 3 (Homo sapiens) (UniProt O95633); experiment: compounds binding follistatin-related protein 3 – biochemical, small-molecule microarray, 635 nm fluorescence, primary screen (AID 1105); details: FSTL3 binding, higher = more signal;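 further: score merges emission near 667 nm and signal to noise per printed spot across three slides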
# Chain of Follistatin-related protein 3 (Homo sapiens) (O95633 whole entry, looked up): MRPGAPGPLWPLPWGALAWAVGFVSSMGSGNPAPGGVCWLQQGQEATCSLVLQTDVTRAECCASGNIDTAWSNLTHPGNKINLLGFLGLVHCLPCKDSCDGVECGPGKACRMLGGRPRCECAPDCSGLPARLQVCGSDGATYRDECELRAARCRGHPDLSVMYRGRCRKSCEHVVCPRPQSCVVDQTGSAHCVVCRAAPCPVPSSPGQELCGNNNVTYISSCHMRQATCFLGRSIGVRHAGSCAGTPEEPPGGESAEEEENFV
# [9] = target: Dickkopf-related protein 1 (Homo sapiens) (UniProt O94907); experiment: small molecules binding DKK1 protein – biochemical, small-molecule microarray, 635 nm fluorescence scan, primary screen (AID 1106); details: higher = more signal;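 further: score merges emission near 667 nm with signal to noise over three replicate slides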
# Chain of Dickkopf-related protein 1 (Homo sapiens) (O94907 whole entry, looked up): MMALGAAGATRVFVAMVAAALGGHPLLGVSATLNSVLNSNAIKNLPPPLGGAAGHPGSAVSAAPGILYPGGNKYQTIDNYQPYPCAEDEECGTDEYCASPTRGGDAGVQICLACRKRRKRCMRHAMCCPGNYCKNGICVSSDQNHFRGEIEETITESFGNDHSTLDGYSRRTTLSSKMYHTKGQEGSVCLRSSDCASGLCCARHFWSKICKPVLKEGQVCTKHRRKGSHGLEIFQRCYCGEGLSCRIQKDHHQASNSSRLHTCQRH
# [10] = tested on: Inhibin beta A chain (activin A); experiment: small molecules binding activin A – biochemical, small-molecule microarray, 635 nm fluorescence scan, primary screen (AID 1107); details: INHBA, higher = more signal;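 further: mouse activin A protein probed at 4.33 µg/mL on printed slides; score merges bound-protein fluorescence near 667 nm with spot signal-to-noise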
# [11] = tested on: Human papillomavirus type 1a protein E7 (residues 44-93); experiment: small molecules binding HPV E7 44-93 – biochemical, small-molecule microarray, residues 44-93, 635 nm fluorescence, primary screen (AID 1108); details: fluorescence 635 nm, higher = more signal;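 further: E7 fragment applied at 1 µg/mL in TBST for 1 h at 4 C; score combines spot fluorescence with its signal to noise ratio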
# [12] = hepatitis C replication reporter changes, two-sided – Huh7 cells, luciferase reporter, HCV replication inhibitor project, primary screen (AID 1109); details: Huh7 HCV replicon luciferase reporter, 48 h; higher = more signal;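 further: huh7 hepatoma cells harbouring a luciferase neomycin HCV replicon reporter; luciferase luminescence as measure of HCV replicon replication; test concentration not given here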
# [13] = target: Left-right determination factor 2 (Homo sapiens) (UniProt O00292); experiment: small molecules binding LEFTY2 protein – biochemical, small-molecule microarray, 635 nm fluorescence scan, primary screen (AID 1110); details: higher = more signal
# Chain of Left-right determination factor 2 (Homo sapiens) (O00292 whole entry, looked up): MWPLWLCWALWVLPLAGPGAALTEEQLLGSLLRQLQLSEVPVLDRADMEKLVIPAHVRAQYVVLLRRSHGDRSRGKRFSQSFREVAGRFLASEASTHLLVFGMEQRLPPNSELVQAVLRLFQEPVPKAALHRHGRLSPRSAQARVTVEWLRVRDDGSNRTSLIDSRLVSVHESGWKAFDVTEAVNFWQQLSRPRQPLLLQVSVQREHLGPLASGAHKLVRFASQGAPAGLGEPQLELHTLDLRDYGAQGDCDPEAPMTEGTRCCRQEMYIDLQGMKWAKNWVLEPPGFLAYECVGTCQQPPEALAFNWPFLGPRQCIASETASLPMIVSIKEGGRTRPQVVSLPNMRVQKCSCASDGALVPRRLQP
# [14] = target: Calmodulin-1 (Homo sapiens) (UniProt P0DP23); experiment: small molecules binding calmodulin-1 with EGTA – biochemical, small-molecule microarray, Cy5-labelled CALM1, profiling panel (AID 1111); details: Cy5-CALM1 binding fluorescence, higher = more signal;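 further: labelled calmodulin applied in Tris saline Tween buffer holding calcium plus EGTA and DTT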
# [15] = target: Calmodulin-1 (Homo sapiens) (UniProt P0DP23); experiment: small molecules binding Ca-loaded calmodulin-1 – biochemical, small-molecule microarray, Cy5-labelled CALM1, plus calcium, artefact control for SMM control-protein annotation, profiling panel (AID 1112); details: Cy5-CALM1 binding fluorescence, higher = more signal;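 further: score merges spot fluorescence with signal to noise from triplicate slides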
# [16] = probe aWnt5a binding to arrayed compounds – biochemical, biotinylated probe, 635/667 nm fluorescence, primary screen (AID 1113); details: small-molecule microarray, higher = more signal;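 further: score merges 667 nm fluorescence intensity with signal-to-noise per printed feature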
# [17] = probe aShh binding to arrayed compounds – biochemical, biotinylated probe, 635/667 nm fluorescence, primary screen (AID 1114); details: small-molecule microarray, higher = more signal;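 further: probe is biotin-labelled aShh protein from a stem cell growth factor screen; measures binding of labelled protein to compounds printed on the slide; score merges feature fluorescence at 667 nm with signal-to-noise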
# [18] = probe aNog binding to arrayed compounds – biochemical, biotinylated probe, 635/667 nm fluorescence, primary screen (AID 1115); details: small-molecule microarray, higher = more signal;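 further: probe is biotinylated aNog protein used at 0.15 µg/mL for 1 h at 4 C; z-score combines 667 nm fluorescence of each spot with its signal to noise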
# [19] = target: Torsin-1A-interacting protein 1 (Homo sapiens) (UniProt Q5JTV8); experiment: compound microarray binding of lysate hLAP1 – cell lysate, small-molecule microarray, COS7 lysate, 635/667 nm fluorescence, primary screen (AID 1116); details: 635 nm fluorescence, higher = more signal
# Chain of Torsin-1A-interacting protein 1 (Homo sapiens) (Q5JTV8 whole entry, looked up): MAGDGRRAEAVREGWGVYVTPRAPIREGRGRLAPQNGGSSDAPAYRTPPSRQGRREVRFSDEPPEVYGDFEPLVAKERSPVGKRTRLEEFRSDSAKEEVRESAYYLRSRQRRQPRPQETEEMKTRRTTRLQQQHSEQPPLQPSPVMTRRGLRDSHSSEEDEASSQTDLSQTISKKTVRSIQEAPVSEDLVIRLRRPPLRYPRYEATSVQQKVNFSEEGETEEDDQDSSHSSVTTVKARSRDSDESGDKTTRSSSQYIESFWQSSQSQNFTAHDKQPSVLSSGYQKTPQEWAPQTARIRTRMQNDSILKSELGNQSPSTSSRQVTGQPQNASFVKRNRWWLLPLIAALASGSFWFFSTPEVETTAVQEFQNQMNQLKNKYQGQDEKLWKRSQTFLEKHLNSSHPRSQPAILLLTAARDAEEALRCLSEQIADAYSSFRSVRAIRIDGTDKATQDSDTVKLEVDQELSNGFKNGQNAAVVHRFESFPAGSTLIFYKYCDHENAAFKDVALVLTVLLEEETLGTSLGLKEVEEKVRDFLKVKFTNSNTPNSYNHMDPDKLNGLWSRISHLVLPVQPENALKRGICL
# [20] = target: Alpha-bungarotoxin (Bungarus multicinctus) (UniProt P60615); experiment: compounds binding labelled alpha-BTX control protein – biochemical, small-molecule microarray, Alexa647 label, 635/667 nm fluorescence, artefact control for SMM control protein annotation, profiling panel (AID 1117); details: alpha-BTX-A647 binding fluorescence, higher = more signal
# Chain of Alpha-bungarotoxin (Bungarus multicinctus) (P60615 whole entry, looked up): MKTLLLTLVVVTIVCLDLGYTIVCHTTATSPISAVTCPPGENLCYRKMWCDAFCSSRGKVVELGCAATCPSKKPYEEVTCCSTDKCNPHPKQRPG
smiles,measurement,setting,value
COc1ccc(C(O)C2C=CC3C(=O)N(c4ccccc4)C(=O)C3N2Nc2ccc(C#N)cc2)cc1OCc1ccccc1 (stereo not given),composite z-score,[1],1.09
same,composite z-score,[2],1.31
same,composite z-score,[3],1.42
same,z-score,[4],0.471 (inactive)
same,composite z-score,[5],0.372
same,composite z-score,[6],0.564
same,composite z-score,[7],0.0706
same,composite z-score,[8],0.727
same,composite z-score,[9],-0.463
same,composite z-score,[10],0.898
same,composite z-score,[11],1.04
same,z-score,[12],-0.738
same,composite z-score,[13],-0.165
same,composite z-score,[14],2.32
same,composite z-score,[15],1.29
same,composite z-score,[16],0.0497
same,composite z-score,[17],0.171
same,composite z-score,[18],0.1
same,composite z-score,[19],2.54
same,composite z-score,[20],1.16
COC(=O)C1=CC(CCCO)=CC(c2cccs2)N(Cc2cc3c(cc2Br)OCO3)C=C1C(=O)OC (stereo not given),composite z-score,[1],1.53
same,composite z-score,[2],0.718
same,composite z-score,[3],0.628
same,z-score,[4],-0.478 (inactive)
same,composite z-score,[5],1.17
same,composite z-score,[6],1.3
same,composite z-score,[7],0.511
same,composite z-score,[8],0.908
same,composite z-score,[9],0.166
same,composite z-score,[10],1.01
same,composite z-score,[11],0.931
same,z-score,[12],-1.64
same,composite z-score,[13],0.578
same,composite z-score,[14],1.69
same,composite z-score,[15],0.458
same,composite z-score,[16],0.0618
same,composite z-score,[17],0.246
same,composite z-score,[18],-0.0381
same,composite z-score,[19],0.834
same,composite z-score,[20],2.49
CCCNC(=O)[C@@]1(c2ccc([N+](=O)[O-])cc2)CC(=O)N(C(C)C)[C@@H]1c1ccc(CO)cc1,composite z-score,[1],0.928
same,composite z-score,[2],-0.0525
same,composite z-score,[3],0.985
same,z-score,[4],-0.27 (inactive)
same,composite z-score,[5],-0.853
same,composite z-score,[6],-0.664
same,composite z-score,[7],-1.52
same,composite z-score,[8],-0.546
same,composite z-score,[9],-0.695
same,composite z-score,[10],-0.251
same,composite z-score,[11],-0.603
same,z-score,[12],0.0828
same,composite z-score,[13],-0.649
same,composite z-score,[14],-0.168
same,composite z-score,[15],0.263
same,composite z-score,[16],-0.18
same,composite z-score,[17],-0.138
same,composite z-score,[18],-0.326
same,composite z-score,[19],-0.824
same,composite z-score,[20],-0.276
CC(C)C(=C=CC[C@H](O)c1ccccc1OCCO)C[C@H](O)c1cc(Cl)cc(Cl)c1O,composite z-score,[1],1.25
same,composite z-score,[2],-0.0965
same,composite z-score,[3],-0.13
same,z-score,[4],-0.605 (inactive)
same,composite z-score,[5],1.11
same,composite z-score,[6],0.579
same,composite z-score,[7],-0.172
same,composite z-score,[8],0.588
same,composite z-score,[9],-0.0053
same,composite z-score,[10],0.149
same,composite z-score,[11],1.46
same,z-score,[12],-1.99
same,composite z-score,[13],0.0124
same,composite z-score,[14],0.195
same,composite z-score,[15],0.271
same,composite z-score,[16],-0.106
same,composite z-score,[17],0.0048
same,composite z-score,[18],0.158
same,composite z-score,[19],0.962
same,composite z-score,[20],0.919
CC1CC/C=C\[C@H]2OC34C=CCN(C(C)(C)C)C(=O)[C@H]3N(CCCO)C(=O)[C@@H]4C2C(=O)O1 (stereo not given in full),composite z-score,[1],0.28
same,composite z-score,[2],-0.107
same,composite z-score,[3],0.4
same,z-score,[4],0.964 (inactive)
same,composite z-score,[5],-0.0987
same,composite z-score,[6],-0.592
same,composite z-score,[7],-0.927
same,composite z-score,[8],-0.943
same,composite z-score,[9],-0.863
same,composite z-score,[10],0.406
same,composite z-score,[11],-0.0793
same,z-score,[12],-0.751
same,composite z-score,[13],-0.19
same,composite z-score,[14],-0.128
same,composite z-score,[15],0.588
same,composite z-score,[16],-0.105
same,composite z-score,[17],0.0278
same,composite z-score,[18],0.0215
same,composite z-score,[19],1.42
same,composite z-score,[20],-1.18
COC(=O)[C@]1(CCC(=O)OC(C)(C)C)N=C(c2ccc(OCCCO)cc2)O[C@@H]1c1ccccc1N=[N+]=[N-],composite z-score,[1],0.911
same,composite z-score,[2],0.254
same,composite z-score,[3],0.855
same,z-score,[4],-0.229 (inactive)
same,composite z-score,[5],0.49
same,composite z-score,[6],-0.107
same,composite z-score,[7],-0.287
same,composite z-score,[8],0.168
same,composite z-score,[9],-0.281
same,composite z-score,[10],0.809
same,composite z-score,[11],0.892
same,z-score,[12],-2.05
same,composite z-score,[13],-0.557
same,composite z-score,[14],-0.175
same,composite z-score,[15],-0.875
same,composite z-score,[16],0.0403
same,composite z-score,[17],-0.119
same,composite z-score,[18],0.504
same,composite z-score,[19],0.468
same,composite z-score,[20],0.302
CCCC=C(CCC)[C@@H](NC(=O)c1ccc(C(F)(F)F)cc1)c1ccc(C(F)(F)F)cc1,composite z-score,[1],0.654
same,composite z-score,[2],0.73
same,composite z-score,[3],1.09
same,z-score,[4],-3.17 (inactive)
same,composite z-score,[5],0.793
same,composite z-score,[6],1.13
same,composite z-score,[7],-0.254
same,composite z-score,[8],0.468
same,composite z-score,[9],-0.906
same,composite z-score,[10],0.932
same,composite z-score,[11],1.36
same,z-score,[12],-1.5
same,composite z-score,[13],-0.203
same,composite z-score,[14],1.72
same,composite z-score,[15],1.09
same,composite z-score,[16],0.253
same,composite z-score,[17],0.778
same,composite z-score,[18],1.78
same,composite z-score,[19],0.926
same,composite z-score,[20],0.942
CCOC(=O)C[C@H]1[C@H](OC(=O)c2cc3ccccc3oc2=O)[C@@H](NC(=O)CC(C)C)c2cc(OCCCO)ccc2N1C(=O)Cc1ccc(OC)cc1,composite z-score,[1],0.621
same,composite z-score,[2],-0.283
same,composite z-score,[3],-0.309
same,z-score,[4],-0.339 (inactive)
same,composite z-score,[5],0.942
same,composite z-score,[6],0.523
same,composite z-score,[7],0.145
same,composite z-score,[8],0.91
same,composite z-score,[9],0.481
same,composite z-score,[10],-0.0372
same,composite z-score,[11],0.653
same,z-score,[12],-0.0665
same,composite z-score,[13],0.455
same,composite z-score,[14],-0.0388
same,composite z-score,[15],-0.61
same,composite z-score,[16],-0.16
same,composite z-score,[17],-0.206
same,composite z-score,[18],-0.238
same,composite z-score,[19],0.571
same,composite z-score,[20],-0.472
COCCOC(=O)N1C(=O)[C@@]2(c3cc(C#CCC(C(=O)OC)C(=O)OC)ccc31)[C@H](C(=O)Nc1nc3ccccc3s1)[C@H]1C(=O)O[C@H](c3ccccc3)[C@H](c3ccccc3)N1[C@@H]2c1ccc(O)cc1,composite z-score,[1],1.42
same,composite z-score,[2],0.0737
same,composite z-score,[3],0.309
same,z-score,[4],-0.88 (inactive)
same,composite z-score,[5],1.34
same,composite z-score,[6],1.3
same,composite z-score,[7],0.861
same,composite z-score,[8],1.41
same,composite z-score,[9],1.06
same,composite z-score,[10],0.157
same,composite z-score,[11],1.42
same,z-score,[12],-0.146
same,composite z-score,[13],1.31
same,composite z-score,[14],0.975
same,composite z-score,[15],-0.0869
same,composite z-score,[16],-0.0044
same,composite z-score,[17],-0.043
same,composite z-score,[18],0.459
same,composite z-score,[19],0.706
same,composite z-score,[20],1.63
O=C(O)[C@H](Cc1ccccc1)n1cc(C2(O)CCCCC2)nn1,composite z-score,[1],-0.0685
same,composite z-score,[2],-0.201
same,composite z-score,[3],-0.518
same,z-score,[4],-0.358 (inactive)
same,composite z-score,[5],0.193
same,composite z-score,[6],0.938
same,composite z-score,[7],0.213
same,composite z-score,[8],0.343
same,composite z-score,[9],0.196
same,composite z-score,[10],-0.0247
same,composite z-score,[11],0.792
same,z-score,[12],-0.96
same,composite z-score,[13],0.678
same,composite z-score,[14],-0.259
same,composite z-score,[15],-0.691
same,composite z-score,[16],-0.263
same,composite z-score,[17],0.527
same,composite z-score,[18],-0.0899
same,composite z-score,[19],0.281
same,composite z-score,[20],0.0396
